The list is not random: actives were taken first. Their share in the collection is about 1.3%.
Vc quorum ag – quorum light induction in luxS cqsA deficient V. cholerae | V. cholerae BH1578 lux reporter, luminescence, 6 h | activation, % at 18.7 µM | 350,000 tested, 0.16% active | AID 588436; in the data active = activation mostly above about 9.7%, no sharp cut-off
DUSP3 inh – blocks human VHR1 dual specificity phosphatase. recombinant VHR phosphatase, pNPP absorbance. inhibition, % at 13.3 µM. P51452. 290,000 tested, 0.52% active. AID 1654; in the data active = inhibition above about 50%
CCHFV vOTU inh – blocks the CCHF virus ovarian tumor domain protease; CCHFV vOTU protease, Pep-AMC fluorescence; inhibition, % at 11.5 µM; 370,000 tested, 0.55% active; in the data active = inhibition above about 30%; note: 0% = vehicle wells with enzyme and 100% = no enzyme wells
PriA SSB inh – K. pneumoniae PriA-SSBct interaction inhibition; AlphaScreen SSBct-PriA binding, biotinylated peptide; inhibition, % at 33 µM; 430,000 tested, 0.6% active; AID 1272365; in the data active = inhibition mostly above about 37%, no sharp cut-off; inactive = mostly below about 20%;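 note: plate controls were negative control peptide for no effect and reference peptide for full effect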
TcdB GH inh – inhibitors of Clostridioides difficile toxin B glycohydrolase; P18177; TcdB glycohydrolase enzymatic assay, plate reader; inhibition, % at 9.99 µM; 350,000 tested, 0.24% active; in the data active = inhibition above about 10%
SARS 3CLpro inh – SARS-CoV 3CLpro protease inhibition; P0C6X7; recombinant SARS-CoV 3CLpro, quenched FRET peptide cleavage; inhibition, % at 6 µM; 290,000 tested, 0.14% active; AID 1706; in the data active = inhibition above about 12%
* = called active by the depositor; i = inactive; nt = no result shown; + = active, no number; ! = not active in a repeat.

SMILES	Vc quorum ag	DUSP3 inh	CCHFV vOTU inh	PriA SSB inh	TcdB GH inh	SARS 3CLpro inh
O=[N+]([O-])c1ccccc1S(=O)(=O)N1CCc2ccccc21	nt	nt	nt	39*	nt	nt
CC(C)c1nnc(C2CCN(CC(=O)Nc3cccc(C(F)(F)F)c3)CC2)o1	nt	nt	nt	-1	nt	nt
Cc1cccc(C)c1NC(=O)C(c1ccccc1)n1c(=O)c(-c2ccccc2)nc2ccccc21 (stereo unspecified)	nt	nt	-6	nt	1	nt
Cc1cc2oc3c(c(=O)c2cc1C)C(c1cccc([N+](=O)[O-])c1)N(CCCN(C)C)C3=O (stereo unspecified)	nt	nt	nt	8	nt	nt
O=C(NC(=S)N1CCN(c2ccc(Cl)cc2[N+](=O)[O-])CC1)c1ccco1	8	6	-21	26	nt	3
CC(C)COC(=O)Nc1nc(CC(=O)NCc2ccccc2)cs1	nt	nt	nt	3	nt	nt
Cc1nc(-c2ccccc2Cl)sc1CNS(=O)(=O)c1cccs1	nt	nt	nt	-1	nt	nt
COc1ccc(NS(=O)(=O)c2cccc3nsnc23)cc1OC	1	51*	-5	-9	nt	3
CCc1ccc(S(=O)(=O)NCc2nn(CCN3CCCC3)c(=O)c3ccccc23)s1	nt	nt	nt	44*	nt	nt
COC(=O)C1=C(C)N=C2SCCC(=O)N2C1c1cc(Br)ccc1OC (stereo unspecified)	2	12	12	-4	nt	-3
COCCN(Cc1ccoc1)C(=O)c1cc(C)on1	nt	nt	nt	7	nt	nt
CCN(CC)c1ccc(C(=O)NN)cc1	i	16	-12	9	-6	3
COc1ccc(C(=O)CSc2cc(C)[nH]c(=O)n2)cc1	0	50*	17	-4	0	-1
NC(=O)N/N=C1/CCCC1c1ccccn1 (stereo unspecified)	nt	nt	nt	67*	nt	nt
CCc1ccc(O)c2ncccc12	nt	nt	nt	28	nt	nt
Cc1ccc(CSc2nc(CC(=O)Nc3ccccc3C(N)=O)cs2)cc1	nt	nt	nt	-5	nt	nt
O=C(Nc1ccc(Nc2ccccc2)cc1)c1ccccc1	nt	nt	0	4	1	nt
c1ccc(Nc2nc(-c3ccccn3)cs2)cc1	6	-10	4	37	nt	-4
Nc1ccccc1Nc1cccc(C(F)(F)F)c1	i	9	5	43*	0	6
O=C(CCn1cnc(-c2ccccc2)c1-c1ccccc1)N/N=C\c1ccco1	nt	nt	nt	48*	nt	nt
O=C(N/N=C/c1cccc([N+](=O)[O-])c1O)c1cccs1	0	56*	4	nt	-1	4
CCCCCn1c(SCc2ccccn2)nc2cc(C(=O)N3CCCC3)ccc2c1=O	nt	nt	nt	-1	nt	nt
CC(=O)c1sc(NC(=O)CCS(=O)(=O)c2ccc(F)cc2)nc1-c1ccccc1	nt	nt	nt	4	nt	nt
NS(=O)(=O)c1ccc(CCNC(=O)CCn2cnc3c([nH]c4ccccc43)c2=O)cc1	nt	nt	nt	-7	nt	nt
Cc1c(Cl)cccc1NC(=O)C1Cc2ccccc2CN1C(=O)c1ccccc1 (stereo unspecified)	0	21	-12	-6	11*	5
SMILES	Vc quorum ag	DUSP3 inh	CCHFV vOTU inh	PriA SSB inh	TcdB GH inh	SARS 3CLpro inh
O=C(Nc1sc2c(c1C(=O)O)CCC2)c1ccccc1	i	52*	8	3	nt	0
Nc1ccc(C=C2C=Cc3ccccc32)cc1	i	nt	17	18	2	nt
COC(=O)c1ccc(NC(=S)Nc2ccc(O)cc2)cc1	0	30	-5	2	10*	2
CC(C)(C)NC(=S)Nc1ccc(Nc2ccccc2)cc1	nt	53*	-1	52*	nt	1
Cn1c(C(=O)c2ccccc2[N+](=O)[O-])nc2ccccc21	0	20	-7	39*!	3	1
COC1=C(Br)C(=O)c2ncccc2C1=O	1	nt	101*	41*	-3	nt
Cc1noc(C)c1S(=O)(=O)N1CCSC(c2ccccc2Cl)CC1 (stereo unspecified)	nt	nt	nt	0	nt	nt
Cc1ccc2sc(-c3ccc(NC(=O)CCN4C(=O)c5ccccc5C4=O)cc3)nc2c1	nt	54*	-19	nt	1	2
Cc1ccc(-c2cc3c(SCc4ccccc4F)nccn3n2)cc1C	nt	nt	nt	2	nt	nt
C(=NNc1nncc2ccccc12)c1ccccn1	nt	nt	nt	51*	nt	nt
Cc1ccc(-c2ccc(N3CCN(C(=O)C4CCCC4)CC3)nn2)cc1C	nt	nt	nt	-2	nt	nt
O=C(CSc1n[nH]c(-c2ccncc2)n1)Nc1cccc(Cl)c1	nt	nt	nt	30	nt	nt
COc1ccc2oc(CO)cc2c1	nt	nt	nt	9	nt	nt
O=C(CCC1CCCN(C(=O)c2cc(C3CC3)[nH]n2)C1)N1CCN(c2ccccn2)CC1 (stereo unspecified)	2	52*	-12	2	0	-4
CC(C)N(C(=O)Nc1ccc2nccnc2c1)C(C)C	-1	18	-22	79*	nt	-10
Cc1cc(C(=O)N2CCN(Cc3ccccc3)CC2)ccc1[N+](=O)[O-]	i	18	2	-6	12*	-8

Bioassay records from PubChem.
